Assay results as given in PubChem BioAssay AID1259418 (Broad Institute, 2018).
Out of some 3,400 compounds screened, about 840 (25%) were called active. Roughly 11% stayed inconclusive and do not appear here. Only a sample is shown. Entries with a potency or affinity are not part of this list. Unmarked numbers belong to inactive results.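 Rule for the calls: active = fitted half-maximal concentration of signal decrease at or below twice the sample's top tested concentration; inconclusive = flat curve between -70 and -30 percent, or poor fit; inactive = flat within 30 percent, signal rise, or potency above limit.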

Test: T. gondii growth inhibition with IFN-gamma, dose response, cell-based, ME49Luc, HeLa, luciferase, 72 h (AID 1259418)
Details: T. gondii ME49Luc in IFN-y HeLa, stronger effect = lower value, -100% = high-dose IFN-γ control wells; at 19.5 µM unless noted

Compound | max activity
COc1ccc2c(c1)NC1(CCN(C(=O)c3ccc(Br)cc3)CC1)c1cccn1-2 | 15.6% [at 0.68 µM]
O=C(NCCCN1CCCC1=O)C1CCN(Cc2cc3ccccc3n2Cc2ccccc2)CC1 | -6.87% [at 2.6 µM]
Cc1ccc(Cn2c(CN3CCC(C(=O)N4CCCC4)CC3)cc3ccccc32)cc1 | 17.8% [at 2.6 µM]
O=C(NCCN1CCCC1)C1CCN(Cc2cc3ccccc3n2Cc2cccc(Cl)c2)CC1 | -8.03% [at 1.35 µM]
O=C(NCc1cccnc1)C1CCN(Cc2cc3ccccc3n2Cc2cccc(Cl)c2)CC1 | -5.31% [at 5 µM]
O=C(C1CCN(Cc2cc3ccccc3n2Cc2cccc(Cl)c2)CC1)N1CCCC1 | -6.26% [at 1.35 µM]
Cc1cccc(Cn2c(CN3CCC(C(=O)NCCCN4CCCC4=O)CC3)cc3ccccc32)c1 | 13.5%
CC(C)C(=O)Nc1ccc(-c2nc(-c3ccccc3)co2)cc1 | -22.2% [at 10 µM]
Cc1ccc(OCC(=O)Nc2ccc(-c3nc(-c4cc(C)ccc4C)co3)cc2)cc1 | 6.76% [at 10 µM]
CCc1ccccc1Nc1ncnc2c1cnn2-c1ccc(C)cc1C | 12.3% [at 0.68 µM]
COc1ccc(OC)c(S(=O)(=O)N2CCC[C@@H]2C(=O)NCCc2csc(C)n2)c1 | 4.67%
COc1cccc(-c2nc3c(s2)CN(S(=O)(=O)c2ccc(C(C)C)cc2)CC3)c1 | -7.98% [at 2.6 µM]
Cc1cccc(-c2nc(Cn3nnc(-c4nc(-c5ccc(F)cc5)no4)c3C)c(C)o2)c1 | 16.4% [at 10 µM]
OC[C@H]1O[C@@H](n2cnc3c(NC4CCCC4)nc(Cl)nc32)[C@H](O)[C@@H]1O | 22.4%
Cc1ccc2[nH]c(C(=O)N3CCCC3)c(NC(=O)c3ccc(Cl)cc3)c2c1 | 45.1% [at 5 µM]
COc1ccccc1-c1nc(Cn2nnc(-c3nc(-c4ccc(C)c(C)c4)no3)c2C)c(C)o1 | 8.96% [at 0.68 µM]
Cc1cccc(C(=O)Nc2c(C(=O)N3CCN(c4ccccn4)CC3)[nH]c3ccc(C)cc23)c1 | -10.7% [at 5 µM]
CN(C)CCOCC12CCCOC1CCN(C(=O)c1cccn1C)C2 (configuration not stated) | 9.21%
O=C(CC1Nc2c3ccccc3nc(=S)n2C1=O)NC1CCCCC1 (configuration not stated) | 24.9% [at 0.68 µM]
O=C(Cn1c(=O)c(S(=O)(=O)c2ccccc2)cc2ccccc21)NCc1ccco1 | 8.5% [at 0.16 µM]
CCN1CCCC1CNC(=O)C1CCN(Cc2cc3ccccc3n2Cc2ccccc2C)CC1 (configuration not stated) | 14% [at 2.6 µM]
Cc1cccc(Cn2c(CN3CCC(C(=O)NCc4cccnc4)CC3)cc3ccccc32)c1 | 15.7% [at 10 µM]
CCN1CCCC1CNC(=O)C1CCN(Cc2cc3ccccc3n2Cc2cccc(Cl)c2)CC1 (configuration not stated) | 22% [at 10 µM]
O=C(C1CCN(Cc2cc3ccccc3n2Cc2cccc(F)c2)CC1)N1CCCC1 | 8.62%

Compound | max activity
O=C(NCc1cccnc1)C1CCN(Cc2cc3ccccc3n2Cc2ccccc2)CC1 | 21.3% [at 1.35 µM]
O=C(NCc1cccnc1)C1CCN(Cc2cc3ccccc3n2Cc2cccc(F)c2)CC1 | 12.1% [at 0.16 µM]
CCN1CCCC1CNC(=O)C1CCN(Cc2cc3ccccc3n2Cc2ccc(Cl)cc2)CC1 (configuration not stated) | 9.45%
CCc1nc(OCC(=O)Nc2ccc(Cl)c(Cl)c2)c2ccccc2n1 | -17.2%
Cc1ccc(CNC(=O)Nc2ccc(-c3nc(-c4cc(C)ccc4C)co3)cc2)cc1 | -8.13% [at 5 µM]
COc1ccc(CC(=O)N2CCC3(CC2)Nc2cc(OC)ccc2-n2cccc23)cc1 | 20.2% [at 10 µM]
COc1ccc(-c2nc(Nc3ccc(Br)cc3F)c3ccccc3n2)cc1 | 21.7%
O=C(NCCc1csc(-c2ccccc2)n1)[C@H]1CSCN1C(=O)COc1ccccc1 | 9.43%
Cc1ccc2c(c1C)-n1cccc1C1(CCN(C(=O)c3cccc(Cl)c3)CC1)N2 | 6.45%
O=C(C1CCCCC1)N1[C@H](CO)[C@@H]2c3ccccc3N(S(=O)(=O)c3ccccc3)C[C@@H]21 | 26.4%
O=C(C1CCCCC1)N1[C@@H](CO)[C@@H]2c3ccccc3N(S(=O)(=O)c3ccccc3)C[C@@H]21 | 38.7%
O=C(NCc1cncc2c1CCN(Cc1cccc(F)c1)C2)C1CC1 | 11.5%
O=C(CCc1ccccc1)Nc1ccc(-c2nc(-c3ccccc3)co2)cc1 | 120% [at 10 µM]
O=C(c1cccc(F)c1)N1CCCCN2[C@H](CO)[C@H](c3ccc(C#CC4(O)CCCC4)cc3)[C@H]2C1 | -28.8% [at 21 µM]
O=C(Nc1cccc(F)c1)N1CCCCN2[C@H](C1)[C@@H](c1ccc(C#Cc3cccnc3)cc1)[C@@H]2CO | -8.44% [at 0.6 µM]
O=C(c1cccc(F)c1)N1CCCCN2[C@H](C1)[C@H](c1ccc(C#CC3(O)CCCC3)cc1)[C@@H]2CO | -13.9% [at 2.6 µM]
CCN(CCCNc1nc(-c2ccc(OC)cc2)nc2ccccc12)c1cccc(C)c1 | 21.1%
COc1ccc(NC(=O)CN2CCC3(CC2)N=C(c2ccc(F)cc2)C(=O)N3)c(OC)c1 | -31.1% [at 0.35 µM]
COc1ccc(-c2nc(N3CCN(Cc4ccc5c(c4)OCO5)CC3)c3ccccc3n2)cc1 | 17.4% [at 2.6 µM]
Cc1ccc(N2CCN(c3nc(-c4ccc(Cl)cc4)nc4ccccc34)CC2)c(C)c1 | 25.4%
CCOc1ccccc1NC(=O)COc1nc(CC)nc2ccccc12 | -13.2% [at 0.35 µM]
O=C(NC1CCCC1)N1CCCCN2[C@H](CO)[C@@H](c3ccc(-c4cccnc4)cc3)[C@H]2C1 | 11.4%
O=C(NC1CCCC1)N1CCCCN2[C@@H](CO)[C@@H](c3ccc(-c4cccnc4)cc3)[C@@H]2C1 | 33.9%
